Hits are enriched below; roughly 10% of the tested compounds scored in any of these assays.
GPT2 inhibitor = inhibitors of human GPT2 alanine aminotransferase. Potency, µM (series often up to 57.7 µM), inactives show top-dose activity change, negative = inhibition, hits mostly inhibitors. Q8TD30. Recombinant GPT2, coupled pyruvate oxidase/HRP Amplex Red fluorescence. 0.25% of 100,000 active; note: nearly all actives have a fitted effect of over 60% in size
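Fluorescence read-out: pyruvate from GPT2 turnover coupled to pyruvate oxidase, HRP and Amplex Red (0.2mM ThPP, 0.2U/mL PO and HRP, 50uM Amplex final). Substrates 250uM a-KG, 2mM L-alanine; enzyme 10ng/uL; 30 min RT.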
NIH3T3 tox = NIH 3T3 cell cytotoxicity | NIH 3T3 viability, CellTiter-Glo ATP luminescence, 48-72 h | Potency, µM (doses to about 96.7 µM), inactives show at the highest dose activity change, negative = cytotoxicity, usual class: inhibitors | 4.3% of 94,000 active; note: nearly all actives have a fitted effect of over 55% in size
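Cytotoxicity is measured as loss of cellular ATP: NIH 3T3 cells (400/well) are exposed to compound for 48 or 72 hr at 37 °C, then CellTiter-Glo luminescence is imaged after 10 min at room temperature.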
HEK293 tox = kills HEK 293 cells; HEK 293 viability, ATP luminescence (CellTiter-Glo), 48-72 h; Potency, µM (titrated, usually from 115 µM), without a hit: top-dose activity change, negative = cytotoxicity, most hits filed as inhibitors; 6.6% of 94,000 active; note: nearly all actives have a fitted effect of over 60% in size
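Pintool-delivered compounds were incubated with HEK 293 cells (250 cells/well) at 37 degree Celsius for 48 or 72 hr. ATP-dependent luminescence (CellTiter-Glo) then reported remaining viable cells.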
hNpr1 antagonist = antagonists of human natriuretic peptide receptor Npr1. AID 1347048. 1.6% of 76,000 active. HEK293 hNpr1 GloSensor cGMP, ANP-stimulated luminescence. Potency, µM (top dose mostly 46.3 µM), without a hit: top-dose activity change, negative = inhibition, most hits filed as inhibitors; calls by dose curve; note: nearly all actives have a fitted effect of over 60% in size
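HEK293 cells stably expressing human Npr1 and cGMP GloSensor pGS-40F, loaded 2 h with 2% GloSensor reagent, given compound 30 min at room temperature. Luminescence read before and 20 min after 0.1 nM hNppA.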
Luciferase inh = Photinus pyralis luciferase inhibition | P08659 | purified P. pyralis luciferase, luminescence, biochemical | Potency, µM (titrated, usually from 115 µM), usual class: inhibitors | 2.5% of 76,000 active; note: nearly all actives have a fitted effect of over 65% in size
Target sequence (P08659 whole entry, looked up): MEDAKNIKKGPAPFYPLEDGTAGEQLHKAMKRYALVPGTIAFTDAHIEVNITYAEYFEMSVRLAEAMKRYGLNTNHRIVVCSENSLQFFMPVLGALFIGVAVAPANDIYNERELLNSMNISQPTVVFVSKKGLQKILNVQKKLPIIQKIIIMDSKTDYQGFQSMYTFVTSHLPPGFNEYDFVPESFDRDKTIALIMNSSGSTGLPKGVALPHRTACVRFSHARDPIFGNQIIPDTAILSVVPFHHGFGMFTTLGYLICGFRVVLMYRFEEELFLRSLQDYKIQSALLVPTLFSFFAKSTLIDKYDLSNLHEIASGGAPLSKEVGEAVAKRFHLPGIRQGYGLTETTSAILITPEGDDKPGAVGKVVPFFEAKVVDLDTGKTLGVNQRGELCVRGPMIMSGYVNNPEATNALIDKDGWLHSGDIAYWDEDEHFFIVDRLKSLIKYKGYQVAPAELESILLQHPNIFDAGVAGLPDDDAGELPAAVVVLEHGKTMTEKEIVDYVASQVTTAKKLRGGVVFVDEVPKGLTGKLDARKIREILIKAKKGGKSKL
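Inhibitors were tested against purified firefly luciferase in a biochemical, low-substrate format (both substrates at 10uM) and luminescence measured with a CCD imager.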
The depositor's hits bear a star; [ ] = dose if it differs, or a comment. Unless noted, calls come from the whole dose curve; as a rule, active = well fitted curve in the direction sought with a large enough effect; inconclusive = small, poorly fitted or top-dose-only effect, or another doubt; inactive = no such curve, though single readings can be large; an effect the other way counts as inactive or inconclusive. % is set by controls: 0 for no effect and ±100 for the full control effect; potency is the fitted concentration of half-maximal effect.

How did O=C(c1ccc(Cl)cc1)N1CCN(c2cc(-c3ccc(F)cc3)[nH]n2)CC1 do in these assays?
GPT2 inhibitor: -1%; NIH3T3 tox: 35µM*; HEK293 tox: inconclusive; hNpr1 antagonist: inconclusive; Luciferase inh: inactive

How did COc1cc(Br)c(S(=O)(=O)Nc2ccc(C(F)(F)F)c(O[C@@H]3CCN(C)C3)c2)cc1OC do in these assays?
GPT2 inhibitor: inactive

Results for c1ccc2sc(N3CCN(Cc4cc5n(n4)CCCNC5)CC3)nc2c1 ?
GPT2 inhibitor: -39%; NIH3T3 tox: -20%; HEK293 tox: -14%; hNpr1 antagonist: 0%; Luciferase inh: inactive

How did COc1ccccc1-c1cccc(CN2CCC(NC(=O)C3CCCC3)CC2)c1 do in these assays?
GPT2 inhibitor: 4%; NIH3T3 tox: inconclusive; HEK293 tox: inconclusive

How did CC1(CNc2ccccc2)COc2ccc(C(=O)NCCc3ccccc3)cc2N1 (stereo not given) do in these assays?
GPT2 inhibitor: 5%[88.5 µM]; NIH3T3 tox: 28µM*; HEK293 tox: inconclusive; hNpr1 antagonist: 0%[70.6 µM]; Luciferase inh: inconclusive

What do the screens show for `Cc1ccc(-c2cc3c(ccn3Cc3cccnc3)c(C3=CCOCC3)n2)cn1`?
GPT2 inhibitor: inactive; NIH3T3 tox: inconclusive; HEK293 tox: 45µM*; hNpr1 antagonist: -1%[70.6 µM]; Luciferase inh: inactive

How did COc1ccc(-c2cccc(C(=O)NCC(F)F)c2)nn1 do in these assays?
NIH3T3 tox: -21%[138 µM]; HEK293 tox: -7%[172 µM]

How did O=C1Nc2ccc(-c3ccccc3)cc2C(=O)N2CCN(C(=O)c3ccccc3)C[C@H]12 do in these assays?
GPT2 inhibitor: inconclusive; NIH3T3 tox: inconclusive; HEK293 tox: 89µM*; hNpr1 antagonist: -13%[70.6 µM]; Luciferase inh: inactive

How did CC1(NC(=O)C2CC2)CN(Cc2nc(-c3ccc(Oc4ccccc4)cc3)cs2)C1 do in these assays?
GPT2 inhibitor: -9%[88.5 µM]; NIH3T3 tox: inconclusive; HEK293 tox: 35µM*; hNpr1 antagonist: 8.9µM*; Luciferase inh: inconclusive

Results for NC1(C(=O)NCc2nc(-c3cccc(F)c3)c(-c3ccccn3)[nH]2)CCC1 ?
GPT2 inhibitor: inconclusive; NIH3T3 tox: -1%; HEK293 tox: -9%; hNpr1 antagonist: -10%; Luciferase inh: inactive

What do the screens show for `COc1ccc(CCNC(=O)c2cc(-c3cccnc3)nc3c2cnn3C)cc1`?
GPT2 inhibitor: inactive; NIH3T3 tox: inconclusive; HEK293 tox: inconclusive

Results for O=C1NCCCc2[nH]c(-c3csc(-c4ccccc4)n3)nc21 ?
GPT2 inhibitor: -12%; NIH3T3 tox: inconclusive; HEK293 tox: inconclusive; hNpr1 antagonist: -4%; Luciferase inh: 25µM*

Results for NC[C@@H]1O[C@H](c2ccccc2)Cc2c1ccc(O)c2O ?
GPT2 inhibitor: 20µM*

What do the screens show for `CC(C(=O)N1CCC(C(=O)N2CCCCCCNC(=O)CC2)CC1)c1ccccc1` (stereo not given)?
GPT2 inhibitor: -8%; NIH3T3 tox: -12%; HEK293 tox: -4%; hNpr1 antagonist: 5%; Luciferase inh: inactive

Results for Cn1cc(-c2ccnc(N3CCOCC3)c2)c2nc(COc3ccc(Cl)cc3)cn2c1=O ?
GPT2 inhibitor: 5%; NIH3T3 tox: 28µM*; HEK293 tox: inconclusive; hNpr1 antagonist: inconclusive; Luciferase inh: inconclusive

How did CN1CCC(Cn2ccc3c(N4CCOCC4)nc(-c4cccc5[nH]ccc45)cc32)CC1 do in these assays?
GPT2 inhibitor: 3%[88.5 µM]; NIH3T3 tox: 35µM*; HEK293 tox: 63µM*; hNpr1 antagonist: 0%[70.6 µM]; Luciferase inh: inactive

How did COc1cccc(C(=O)N2CCCC(C(=O)N3CCC(c4nc5ccncc5[nH]4)CC3)C2)c1 (stereo not given) do in these assays?
GPT2 inhibitor: -5%; NIH3T3 tox: -7%; HEK293 tox: inactive

What do the screens show for `CC1(c2noc(-c3ccccc3)n2)CCN(C(=O)CCc2cc(Cl)no2)CC1`?
GPT2 inhibitor: 3%; NIH3T3 tox: inconclusive; HEK293 tox: inconclusive

Results for O=C(Cc1ccc(Cl)cc1)NCCNC(=O)c1cccc(-c2ccc(C(F)(F)F)cc2)c1 ?
GPT2 inhibitor: inconclusive; NIH3T3 tox: 35µM*; HEK293 tox: inconclusive

How did Cn1cccc1-c1noc(C2CCN(C(=O)c3ccoc3)C2)n1 (stereo not given) do in these assays?
GPT2 inhibitor: -8%; NIH3T3 tox: inconclusive; HEK293 tox: -18%

Results for Cc1cc(C)cc(-c2ccc(CN3CCCC3C(=O)NCC3CC3)cc2)c1 (stereo not given) ?
GPT2 inhibitor: inactive; NIH3T3 tox: 40µM*; HEK293 tox: 40µM*

How did CC1(c2cccnc2)N(CCOc2ccccc2)C(=O)OC12CCN(C(=O)Cc1cccc(F)c1)CC2 (stereo not given) do in these assays?
GPT2 inhibitor: -7%; NIH3T3 tox: inconclusive; HEK293 tox: -16%; hNpr1 antagonist: -1%; Luciferase inh: inactive

How did Cc1ccc(Nc2ccnc(N3CCCC3C(=O)NC3CC3)n2)cc1 (stereo not given) do in these assays?
GPT2 inhibitor: inactive; NIH3T3 tox: -19%; HEK293 tox: inconclusive

Results for O=C(CCC(F)(F)F)N1CCC(CCC(=O)N2CCC(Cc3ccccc3)CC2)CC1 ?
GPT2 inhibitor: inconclusive; NIH3T3 tox: inconclusive; HEK293 tox: inconclusive; hNpr1 antagonist: inconclusive; Luciferase inh: inactive

Results for CNC(=O)c1cc(C)nc2onc(C3CCN(C(=O)c4c(C)noc4C)C3)c12 (stereo not given) ?
NIH3T3 tox: -22%; HEK293 tox: -15%

Results for Fc1ccc(CN2Cc3[nH]cnc3C[C@H]2c2nc(-c3ccc(F)c(Cl)c3)no2)cc1 ?
GPT2 inhibitor: -8%[88.5 µM]; NIH3T3 tox: 89µM*; HEK293 tox: inconclusive; hNpr1 antagonist: -25%[70.6 µM]; Luciferase inh: inconclusive

How did Cn1cc(-c2cn(C)c(=O)n3cc(COc4ccc(Cl)cc4)nc23)cn1 do in these assays?
GPT2 inhibitor: inconclusive; NIH3T3 tox: inconclusive; HEK293 tox: 71µM*; hNpr1 antagonist: 1%[70.6 µM]; Luciferase inh: inconclusive
